# According to paper PMC5540273 (PLoS ONE, 2017):
# Legend:
# Details in all cases: concentration: 1 μM, replicates: in singlicate; n = 1
# [1] = tested on: T1, NIM1
# T1 construct: gene MGC42105
# [2] = tested on: NLK
# [3] = tested on: T2, OSR1
# T2 construct: gene OXSR1
# [4] = tested on: PAK1
# [5] = tested on: PAK2
# [6] = tested on: PAK3
# [7] = tested on: PAK4
# [8] = tested on: PAK6
# [9] = tested on: PAK7
# [10] = tested on: T3, PCTK1
# T3 construct: gene CDK16
# 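Further: KINOMEscan kinase panel screen.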
SMILES,%Inh [1] [%],%Inh [2] [%],%Inh [3] [%],%Inh [4] [%],%Inh [5] [%],%Inh [6] [%],%Inh [7] [%],%Inh [8] [%],%Inh [9] [%],%Inh [10] [%]
COC(=O)Nc1nc2cc(Oc3ccc(NC(=O)Nc4cccc(SC)c4)cc3)ccc2[nH]1.Cl [GW697999],32,0,15,0,0,29,0,0,0,3
N#Cc1cnc2cc(-c3cnc(CNCCN4CCOCC4)s3)ccc2c1Nc1ccc(Oc2ccccc2)cc1 [GW664114],12,0,0,10,0,21,0,10,2,28
CC(=O)Nc1cn2nc(Oc3cccc(NC(=O)c4cccc(C(F)(F)F)c4)c3)ccc2n1,0,16,0,9,15,16,15,12,0,0
COc1cccc(NC(=O)NCCNc2ccnc(Nc3ccc(F)cc3)n2)c1 [GSK1379879],17,8,17,16,8,0,0,0,0,0
CN(c1ccc(F)c(NC(=O)c2cccc(OC(C)(C)C#N)c2Cl)c1)c1ccc2nc(NC(=O)C3CC3)sc2n1,8,78,5,5,0,27,0,0,0,2
CCNc1nccc(-c2c(-c3ccc(F)cc3)ncn2C2CCN(C)CC2)n1,0,95,0,7,8,0,2,30,0,0
CN(c1ccc2c(c1)nc(NCc1ccccc1)n2C)c1ccnc(Nc2ccc(CS(C)(=O)=O)cc2)n1.Cl [GW811603],22,0,0,0,0,42,22,13,2,0
O=C(Nc1n[nH]c2nc(-c3ccccc3)ccc12)C1CC1 [SB-708999],29,78,17,0,0,5,0,0,0,16
Nc1cccc(-c2ccc3c(N)n[nH]c3c2)c1 [GSK2193613],0,17,13,2,2,0,0,6,15,0
COc1cc(Nc2nccc(N3CCC(NS(=O)(=O)c4ccc(NC(C)=O)cc4)CC3)n2)cc(OC)c1OC [GSK1379825],16,27,19,0,19,13,0,5,1,14
Fc1cc(Cl)ccc1Nc1ccnc2cc(-c3ccc(CN4CCSCC4)o3)ccc12 [GW560106],23,30,0,8,4,45,0,0,0,0
O=C(Nc1n[nH]c2cc(-c3cccs3)ccc12)C1CC1 [SB-731284],12,0,16,0,0,43,0,0,7,48
COc1ccc(C)c(Nc2ccnc(Nc3ccc(-c4cnc[nH]4)cc3)n2)c1.Cl [GW784041],0,13,0,0,12,20,6,10,0,0
NCCC(NC(=O)c1cc(Br)c(-c2ccnc3[nH]ccc23)s1)c1ccccc1.O=C(O)C(F)(F)F.O=C(O)C(F)(F)F (stereo not shown) [GSK1307810],7,3,10,19,56,76,74,62,86,1
COc1ccc(NC(=O)c2ccoc2)cc1-c1ccc(C(=O)NCC2CC2)cc1 [GW810437],41,11,17,0,44,24,0,0,10,4
CN(C)CCNS(=O)(=O)c1ccc(-c2ccnc3[nH]ccc23)cc1 [GSK977620],13,20,30,34,32,71,56,64,58,7
